Laboratory results published in PubChem BioAssay (Tox21).
Records with an inconclusive call do not appear. Calls of active or inactive are those of the source. Unless noted, calls come from the whole dose curve.

What was measured:
[1] = Nuclear factor erythroid 2-related factor 2/antioxidant responsive element (Nrf2/ARE) small molecule agonists: qHTS cell viability counter screen in human keratinocytes (AID 1919968; active = well fitted curve in the direction sought with a large enough effect in the repeat runs; an effect the other way counts as inactive or inconclusive; note: nearly all actives have a fitted effect of over 55% in size)
Method in brief: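 Fluorescence read-out from CellTiter-Fluor after 1 h at 37 C. Wells held HaCaT-derived ARE-luciferase reporter cells (1,500/well) treated 23 h with DMSO-dissolved compounds. Run in the same wells as the luciferase agonist read.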

[2] = Nuclear factor erythroid 2-related factor 2/antioxidant responsive element (Nrf2/ARE) small molecule agonists: luciferase reporter gene qHTS assay in human keratinocytes (AID 1919969); note: nearly all actives have a fitted effect of over 35% in size
[3] = biological target: KiSS-1 receptor (Homo sapiens) (UniProt Q969F8); assay: Human kisspeptin (KISS1R) small molecule agonists, calcium flux assay in KISS1R-HEK293 cells (AID 1920064; active = well fitted curve in the direction sought with a large enough effect in the repeat runs; an effect the other way counts as inactive or inconclusive)
Chain of KiSS-1 receptor (Homo sapiens) (Q969F8 whole entry, looked up): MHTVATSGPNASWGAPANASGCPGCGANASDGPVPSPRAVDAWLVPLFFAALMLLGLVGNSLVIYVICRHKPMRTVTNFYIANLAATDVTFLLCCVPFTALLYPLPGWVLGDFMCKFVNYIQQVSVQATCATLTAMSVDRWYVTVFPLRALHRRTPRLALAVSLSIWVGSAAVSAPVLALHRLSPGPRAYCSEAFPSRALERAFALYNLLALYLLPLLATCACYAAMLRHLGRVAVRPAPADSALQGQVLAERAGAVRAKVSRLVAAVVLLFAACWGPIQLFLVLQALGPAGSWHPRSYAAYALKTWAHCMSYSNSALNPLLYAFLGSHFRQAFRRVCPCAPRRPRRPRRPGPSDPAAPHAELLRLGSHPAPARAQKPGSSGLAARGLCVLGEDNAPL
Method in brief: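 Calcium flux read-out: kinetic fluorescence at Ex/Em=480/540, 1 s intervals over 3 min, after pin-tool compound addition to dye-loaded KISS1R-HEK293 cells. Fifteen concentrations, triplicates.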

[4] = G protein-coupled receptor (GPCR) small molecule agonists, calcium flux assay: HEK293 wild type cell line counter screen (AID 1920065)
Method in brief: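 Agonist mode; 18 h seeding at 37 C, 1 h dye load at 37 C; compounds pinned from DMSO, ATP as positive control; kinetic fluorescence 480/540 nm, 3 min, 1 s reads; 15 concentrations, triplicate.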

[5] = p53 small molecule agonists, cell-based qHTS assay with rat liver microsomes (AID 1963578)
Method in brief: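 Metabolic activation is supplied by rat liver microsomes with NADPH (each 0.5 mg/mL final). p53RE-bla cells incubate with compound 16 h at 37 C; reporter activity is measured by LiveBLAzer fluorescence.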

[6] = p53 small molecule agonists, cell-based qHTS assay with human liver microsomes: qHTS cell viability counter screen (AID 1963579); note: nearly all actives have a fitted effect of over 45% in size
Method in brief: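 After the 460/530 nm beta-lactamase read, CellTiter-Glo was added to the same wells and luminescence measured after 30 min at room temperature, giving viability of p53RE-bla cells treated 16 h with compounds plus microsomes and NADPH.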

[7] = p53 small molecule agonists, cell-based qHTS assay with rat liver microsomes: qHTS cell viability counter screen (AID 1963580); note: nearly all actives have a fitted effect of over 45% in size
Method in brief: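 Cytotoxicity counter screen: intracellular ATP read by CellTiter-Glo luminescence in the p53 reporter wells. HCT-116 p53RE-bla cells were treated for 16 h at 37 C alongside rat liver microsomes and NADPH, each 0.5 mg/mL final.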

[8] = p53 small molecule agonists, cell-based qHTS assay: qHTS cell viability counter screen (AID 1963581); note: nearly all actives have a fitted effect of over 45% in size
Method in brief: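 Cytotoxicity read-out: ATP-based luminescence (CellTiter-Glo, 30 min RT) measured in the same wells as the p53 reporter assay, HCT-116 p53RE-bla cells, 16 h compound exposure at 37 C.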

[9] = p53 small molecule agonists, cell-based qHTS assay (AID 1963582; active = well fitted activation curve with a large enough effect in the signal ratio in the repeat runs, not every such curve was filed as active; the % refers to the signal ratio)
Method in brief: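 Fluorescence intensity read-out of a beta-lactamase reporter under a p53 response element. Cells were exposed to DMSO-dissolved compounds for 16 h at 37 C, then developed with FRET substrate for 2 h at RT.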

[10] = biological target: 5-hydroxytryptamine receptor 2A (Homo sapiens) (UniProt P28223); assay: 5-hydroxytryptamine receptor 2A (HTR2A) small molecule antagonists, cell-based qHTS assay (AID 1963586); note: nearly all actives have a fitted effect of over 45% in size
Chain of 5-hydroxytryptamine receptor 2A (Homo sapiens) (P28223 whole entry, looked up): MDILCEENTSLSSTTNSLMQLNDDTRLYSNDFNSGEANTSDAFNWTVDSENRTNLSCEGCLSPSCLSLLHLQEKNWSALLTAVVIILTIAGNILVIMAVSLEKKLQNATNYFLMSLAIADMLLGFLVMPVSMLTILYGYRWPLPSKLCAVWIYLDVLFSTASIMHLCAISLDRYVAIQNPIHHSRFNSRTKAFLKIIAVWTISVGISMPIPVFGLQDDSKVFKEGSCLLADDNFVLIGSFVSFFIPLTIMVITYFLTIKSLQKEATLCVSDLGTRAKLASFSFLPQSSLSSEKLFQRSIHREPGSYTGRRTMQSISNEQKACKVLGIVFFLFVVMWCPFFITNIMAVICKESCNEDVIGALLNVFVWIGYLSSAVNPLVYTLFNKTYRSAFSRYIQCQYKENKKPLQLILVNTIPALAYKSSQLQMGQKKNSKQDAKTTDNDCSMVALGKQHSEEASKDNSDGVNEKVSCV
Method in brief: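 CHO cells stably expressing human HTR2A were plated for 18 h at 37 C, then loaded with calcium dye for 1 h. Compounds were preincubated 5 min at room temperature before DOI (4 nM solution) was added. Kinetic fluorescence was read for 3 min.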

[11] = biological target: 5-hydroxytryptamine receptor 2A (Homo sapiens) (UniProt P28223); assay: 5-hydroxytryptamine receptor 2A (HTR2A) small molecule agonists, cell-based qHTS assay (AID 1963587); note: nearly all actives have a fitted effect of over 30% in size
Method in brief: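 Kinetic calcium-flux fluorescence (2 min, 1 sec intervals) after compound addition in agonist mode. HTR2A-CHO cells were cultured 18 h, then dye-loaded 1 h at 37 C.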

[12] = biological target: Muscarinic acetylcholine receptor M1 (Homo sapiens) (UniProt P11229); assay: Cholinergic receptor muscarinic 1 (CHRM1) small molecule agonists, cell-based qHTS assay (AID 1963589); note: nearly all actives have a fitted effect of over 35% in size
Chain of Muscarinic acetylcholine receptor M1 (Homo sapiens) (P11229 whole entry, looked up): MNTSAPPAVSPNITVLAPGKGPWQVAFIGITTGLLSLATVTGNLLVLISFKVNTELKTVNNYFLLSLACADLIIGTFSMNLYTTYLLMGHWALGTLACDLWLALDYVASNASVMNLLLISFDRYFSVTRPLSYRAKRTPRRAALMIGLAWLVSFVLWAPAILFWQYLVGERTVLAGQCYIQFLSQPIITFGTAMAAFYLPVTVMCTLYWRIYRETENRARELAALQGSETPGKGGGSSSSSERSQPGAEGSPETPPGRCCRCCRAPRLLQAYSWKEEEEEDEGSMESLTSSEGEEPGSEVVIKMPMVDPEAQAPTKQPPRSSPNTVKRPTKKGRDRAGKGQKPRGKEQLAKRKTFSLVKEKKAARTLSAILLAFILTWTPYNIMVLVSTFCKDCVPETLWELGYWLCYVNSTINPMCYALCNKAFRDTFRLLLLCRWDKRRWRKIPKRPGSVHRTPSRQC
Method in brief: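 Calcium flux read-out: kinetic fluorescence at 1 sec intervals after pin-tool compound addition to dye-loaded CHRM1-CHO cells (human M1). Agonist mode; 15 concentrations tested in triplicate independent runs.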

[13] = cAMP Responsive Elements (CRE) small molecule antagonists, cell-based qHTS assay (AID 1963591; active = well fitted inhibition curve with a large enough effect in the signal ratio in the repeat runs, not every such curve was filed as active; the % refers to the signal ratio)
Method in brief: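 HEK293T CRE-bla; 18 h preincubation; compound pin-transfer; NKH477 0.25 uM final, 3 h, 37 C; LiveBLAzer FRET substrate 2 h RT.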

[14] = biological target: Beta-2 adrenergic receptor (Homo sapiens) (UniProt P07550); assay: Adrenergic beta2 receptor (ADRB2) small molecule antagonists, cell-based qHTS assay (AID 1963592); note: series mostly up to about 92 µM; nearly all actives have a fitted effect of over 50% in size
Chain of Beta-2 adrenergic receptor (Homo sapiens) (P07550 whole entry, looked up): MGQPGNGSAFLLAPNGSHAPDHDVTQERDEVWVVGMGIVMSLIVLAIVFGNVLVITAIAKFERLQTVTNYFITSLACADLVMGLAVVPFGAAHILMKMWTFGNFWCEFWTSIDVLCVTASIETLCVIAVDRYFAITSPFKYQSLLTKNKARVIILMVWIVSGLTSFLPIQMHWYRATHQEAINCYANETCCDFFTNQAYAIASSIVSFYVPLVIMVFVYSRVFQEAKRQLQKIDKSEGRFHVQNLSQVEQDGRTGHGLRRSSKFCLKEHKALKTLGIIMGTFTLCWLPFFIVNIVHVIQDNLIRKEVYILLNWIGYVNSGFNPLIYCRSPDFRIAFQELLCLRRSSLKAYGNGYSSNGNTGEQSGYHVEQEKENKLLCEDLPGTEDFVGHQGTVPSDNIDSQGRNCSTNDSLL
Method in brief: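 Assay format: CHO-ADRB2 cells, 18-20hr seeding at 37C/5% CO2, then compound plus 1nM isoproterenol agonist mix for 0.5hr RT. Homogeneous time-resolved fluorescence cAMP detection after 1hr, expressed as 665/615 nm ratio.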

[15] = biological target: D(2) dopamine receptor (Homo sapiens) (UniProt P14416); assay: Dopamine D2 receptor (DRD2) small molecule agonists, cell-based qHTS assay (AID 1963594); note: nearly all actives have a fitted effect of over 35% in size
Chain of D(2) dopamine receptor (Homo sapiens) (P14416 whole entry, looked up): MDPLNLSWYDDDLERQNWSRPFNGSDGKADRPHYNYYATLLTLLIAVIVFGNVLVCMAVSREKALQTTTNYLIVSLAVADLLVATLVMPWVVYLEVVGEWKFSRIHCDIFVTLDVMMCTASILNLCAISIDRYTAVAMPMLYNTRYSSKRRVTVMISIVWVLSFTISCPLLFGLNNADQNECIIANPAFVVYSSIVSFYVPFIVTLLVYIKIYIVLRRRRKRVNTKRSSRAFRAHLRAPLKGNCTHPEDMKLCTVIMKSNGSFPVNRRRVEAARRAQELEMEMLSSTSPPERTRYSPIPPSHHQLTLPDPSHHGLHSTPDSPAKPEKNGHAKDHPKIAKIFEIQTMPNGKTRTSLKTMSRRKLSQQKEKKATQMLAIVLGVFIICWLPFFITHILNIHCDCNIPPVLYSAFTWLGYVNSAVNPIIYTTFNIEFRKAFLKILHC
Method in brief: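 cAMP accumulation in DRD2-HEK293 cells measured by HTRF after 1 h detection; compounds added 10 min before NKH477 (200nM […]) forskolin-analogue stimulation, 30 min at room temperature, with Ro20-1724 present at 0.1 mM final.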

[16] = p53 small molecule agonists, cell-based qHTS assay with human liver microsomes (AID 1963577);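 note: p53 response element beta-lactamase reporter cells with liver microsomes plus NADPH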
Method in brief: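 Steps: plate p53RE-bla cells, incubate 5 h at 37 C; add compound in DMSO; add microsomes (0.5 mg/mL final) and NADPH (0.5 mg/mL final); incubate 16 h at 37 C; add LiveBLAzer, 2 h RT; read fluorescence.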

[17] = biological target: Muscarinic acetylcholine receptor M1 (Homo sapiens) (UniProt P11229); assay: Cholinergic receptor muscarinic 1 (CHRM1) small molecule antagonists, cell-based qHTS assay (AID 1963588); note: nearly all actives have a fitted effect of over 40% in size
Method in brief: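 Compounds were tested at 15 concentrations in three independent runs. Dye-loaded CHRM1-CHO cells were exposed 5 min at room temperature before stimulation by acetylcholine added at 50nM. Intracellular calcium was read kinetically on FDSS for 3 min.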

[18] = biological target: D(2) dopamine receptor (Homo sapiens) (UniProt P14416); assay: Dopamine D2 receptor (DRD2) small molecule antagonists, cell-based qHTS assay (AID 1963595; active = well fitted inhibition curve with a large enough effect in the signal ratio in the repeat runs, with a control signal flat; the % refers to the signal ratio)
Method in brief: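 Human DRD2 antagonist qHTS measuring cAMP by HTRF. The cells are exposed to compound for 10 min, then to NKH477 (200 nM) and quinpirole (12 nM) for 30 min at RT, with Ro20-1724 (0.1 mM) present throughout.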

[19] = cAMP Responsive Elements (CRE) small molecule agonists, cell-based qHTS assay (AID 1963590)
Method in brief: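 Beta-lactamase reporter readout: LiveBLAzer B/G FRET substrate, 2 h at room temperature, added after 3 h compound treatment of CRE-bla HEK 293T cells at 37 C/5% CO2.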

Measured: Potency

CN1Cc2cc(C(=O)N3CCC(C4CCNCC4)CC3)ccc2NC(CC(=O)O)C1=O (stereo unspecified)
not listed: [16] | [17] | [18] | [19]
inactive: all other assays above

CCOc1ccccc1N
not listed: [6] | [10] | [11] | [13] | [19]
inactive: all other assays above

CC(C)Nc1nc(N)nc(Cl)n1
not listed: [13] | [16]
inactive: all other assays above

CCOC(=O)C(C)O (stereo unspecified)
not listed: [3]
inactive: all other assays above

O=C(O)c1ccc2cc(O)ccc2c1
not listed: [4] | [11] | [13] | [19]
inactive: all other assays above

CN(C)CCN(Cc1ccsc1)c1ccccn1
not listed: [3] | [10] | [18]
inactive: all other assays above

CC[N+](CC)(CC)CCOc1cccc(OCC[N+](CC)(CC)CC)c1OCC[N+](CC)(CC)CC
not listed: [4] | [6] | [10] | [11] | [12] | [17]
inactive: all other assays above

CN1C(=O)N(C)C(O)C1O (stereo unspecified)
not listed: [5]
inactive: all other assays above
